Results reported in the supplement of paper PMC7411054.
Counter-ions that a name gives are not always drawn.

Assays:
Experiment in all cases: phenotypically active (imaging signature differs from DMSO and reproducible) at any of 0.3-9 uM (binary (1 = active, 0 = inactive)); higher = active
Details in all cases: treatment time: 24 h
A549-ACTB-RAB5A = tested on: A549-ACTB-RAB5A
Summary of the method: (§1)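 Fifteen gene-edited A549, HepG2 and WPMY1 reporter lines (BFP segmentation plus GFP and RFP/FusionRed markers) were treated at 0.3, 1, 3 or 9 µM for 24 h, four wells each, then imaged live. Live-cell features per well were normalised to DMSO control wells. Deviation required ≥3 of 4 wells beyond the 95th percentile of DMSO Euclidean distances, and reproducibility required median replicate Pearson correlation above the 95th percentile of non-replicates. Phenotypic activity needed both criteria.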

A549-CANX-COX4 = tested on: A549-CANX-COX4
Summary of the method: as §1

A549-GM130-SQSTM1 = tested on: A549-GM130-SQSTM1
Summary of the method: as §1

A549-TP53BP1-CLTA = tested on: A549-TP53BP1-CLTA
Summary of the method: as §1

A549-TUBA1B-RELA = tested on: A549-TUBA1B-RELA
Summary of the method: as §1

HepG2-ACTB-RAB5A = tested on: HepG2-ACTB-RAB5A
Summary of the method: as §1

HepG2-CANX-COX4 = tested on: HepG2-CANX-COX4
Summary of the method: as §1

HepG2-GM130-SQSTM1 = tested on: HepG2-GM130-SQSTM1
Summary of the method: as §1

HepG2-TP53BP1-CLTA = tested on: HepG2-TP53BP1-CLTA
Summary of the method: as §1

HepG2-TUBA1B-RELA = tested on: HepG2-TUBA1B-RELA
Summary of the method: as §1

WPMY1-ACTB-RAB5A = tested on: WPMY1-ACTB-RAB5A
Summary of the method: as §1

WPMY1-CANX-COX4 = tested on: WPMY1-CANX-COX4
Summary of the method: as §1

WPMY1-GM130-SQSTM1 = tested on: WPMY1-GM130-SQSTM1
Summary of the method: as §1

WPMY1-TP53BP1-CLTA = tested on: WPMY1-TP53BP1-CLTA
Summary of the method: as §1

WPMY1-TUBA1B-RELA = tested on: WPMY1-TUBA1B-RELA
Summary of the method: as §1

Measured: phenotypically active

C=C(C)[C@@H]1CC[C@]2(CO)CC[C@]3(C)[C@H](CC[C@@H]4[C@@]5(C)CC[C@H](O)C(C)(C)[C@@H]5CC[C@]43C)[C@@H]12 [Betulin]
inactive: A549-ACTB-RAB5A 0 | A549-CANX-COX4 0 | A549-GM130-SQSTM1 0 | A549-TP53BP1-CLTA 0 | A549-TUBA1B-RELA 0 | HepG2-ACTB-RAB5A 0 | HepG2-CANX-COX4 0 | HepG2-GM130-SQSTM1 0 | HepG2-TP53BP1-CLTA 0 | HepG2-TUBA1B-RELA 0 | WPMY1-ACTB-RAB5A 0 | WPMY1-CANX-COX4 0 | WPMY1-GM130-SQSTM1 0 | WPMY1-TP53BP1-CLTA 0 | WPMY1-TUBA1B-RELA 0

CC1=C(CC(=O)O)c2cc(F)ccc2/C1=C\c1ccc(S(C)=O)cc1 (stereo not given) [sulindac]
inactive: A549-ACTB-RAB5A 0 | A549-CANX-COX4 0 | A549-GM130-SQSTM1 0 | A549-TP53BP1-CLTA 0 | A549-TUBA1B-RELA 0 | HepG2-ACTB-RAB5A 0 | HepG2-CANX-COX4 0 | HepG2-GM130-SQSTM1 0 | HepG2-TP53BP1-CLTA 0 | HepG2-TUBA1B-RELA 0 | WPMY1-ACTB-RAB5A 0 | WPMY1-CANX-COX4 0 | WPMY1-GM130-SQSTM1 0 | WPMY1-TP53BP1-CLTA 0 | WPMY1-TUBA1B-RELA 0

CN(C)CCCSc1ccccc1NC(=O)/C=C/c1ccccc1 [Cinanserin hydrochloride]
inactive: A549-ACTB-RAB5A 0 | A549-CANX-COX4 0 | A549-GM130-SQSTM1 0 | A549-TP53BP1-CLTA 0 | A549-TUBA1B-RELA 0 | HepG2-ACTB-RAB5A 0 | HepG2-CANX-COX4 0 | HepG2-GM130-SQSTM1 0 | HepG2-TP53BP1-CLTA 0 | HepG2-TUBA1B-RELA 0 | WPMY1-ACTB-RAB5A 0 | WPMY1-CANX-COX4 0 | WPMY1-GM130-SQSTM1 0 | WPMY1-TP53BP1-CLTA 0 | WPMY1-TUBA1B-RELA 0

COCC(=O)N[C@@H](Cc1ccc(-c2cc(Cl)cc(Cl)c2)cc1)[C@H](O)[C@@H](O)C(=O)O
inactive: A549-ACTB-RAB5A 0 | A549-CANX-COX4 0 | A549-GM130-SQSTM1 0 | A549-TP53BP1-CLTA 0 | A549-TUBA1B-RELA 0 | HepG2-ACTB-RAB5A 0 | HepG2-CANX-COX4 0 | HepG2-GM130-SQSTM1 0 | HepG2-TP53BP1-CLTA 0 | HepG2-TUBA1B-RELA 0 | WPMY1-ACTB-RAB5A 0 | WPMY1-CANX-COX4 0 | WPMY1-GM130-SQSTM1 0 | WPMY1-TP53BP1-CLTA 0 | WPMY1-TUBA1B-RELA 0

O=[N+]([O-])c1cc([N+](=O)[O-])c(/C=C/c2ccc(Cl)c(Cl)c2)cc1/C=C/c1ccc(Cl)c(Cl)c1
inactive: A549-ACTB-RAB5A 0 | A549-CANX-COX4 0 | A549-GM130-SQSTM1 0 | A549-TP53BP1-CLTA 0 | A549-TUBA1B-RELA 0 | HepG2-ACTB-RAB5A 0 | HepG2-CANX-COX4 0 | HepG2-GM130-SQSTM1 0 | HepG2-TP53BP1-CLTA 0 | HepG2-TUBA1B-RELA 0 | WPMY1-ACTB-RAB5A 0 | WPMY1-CANX-COX4 0 | WPMY1-GM130-SQSTM1 0 | WPMY1-TP53BP1-CLTA 0 | WPMY1-TUBA1B-RELA 0

Cc1cc(-c2ccc(/C=C3\S/C(=N\c4ccc(Cl)c(C(=O)O)c4)NC3=O)o2)c([N+](=O)[O-])cc1C
inactive: A549-ACTB-RAB5A 0 | A549-CANX-COX4 0 | A549-GM130-SQSTM1 0 | A549-TP53BP1-CLTA 0 | A549-TUBA1B-RELA 0 | HepG2-ACTB-RAB5A 0 | HepG2-CANX-COX4 0 | HepG2-GM130-SQSTM1 0 | HepG2-TP53BP1-CLTA 0 | HepG2-TUBA1B-RELA 0 | WPMY1-ACTB-RAB5A 0 | WPMY1-CANX-COX4 0 | WPMY1-GM130-SQSTM1 0 | WPMY1-TP53BP1-CLTA 0 | WPMY1-TUBA1B-RELA 0

COc1ccc([C@@H]2CC(=O)c3c(O)cc(O[C@@H]4O[C@H](CO[C@@H]5O[C@@H](C)[C@H](O)[C@@H](O)[C@H]5O)[C@@H](O)[C@H](O)[C@H]4O)cc3O2)cc1O [Hesperidin]
inactive: A549-ACTB-RAB5A 0 | A549-CANX-COX4 0 | A549-GM130-SQSTM1 0 | A549-TP53BP1-CLTA 0 | A549-TUBA1B-RELA 0 | HepG2-ACTB-RAB5A 0 | HepG2-CANX-COX4 0 | HepG2-GM130-SQSTM1 0 | HepG2-TP53BP1-CLTA 0 | HepG2-TUBA1B-RELA 0 | WPMY1-ACTB-RAB5A 0 | WPMY1-CANX-COX4 0 | WPMY1-GM130-SQSTM1 0 | WPMY1-TP53BP1-CLTA 0 | WPMY1-TUBA1B-RELA 0

O=C1CCC[C@@H]2[C@H]3CCC[N+]4([O-])CCC[C@@H](CN12)[C@@H]34 (stereo not given in full) [Oxymatrine]
inactive: A549-ACTB-RAB5A 0 | A549-CANX-COX4 0 | A549-GM130-SQSTM1 0 | A549-TP53BP1-CLTA 0 | A549-TUBA1B-RELA 0 | HepG2-ACTB-RAB5A 0 | HepG2-CANX-COX4 0 | HepG2-GM130-SQSTM1 0 | HepG2-TP53BP1-CLTA 0 | HepG2-TUBA1B-RELA 0 | WPMY1-ACTB-RAB5A 0 | WPMY1-CANX-COX4 0 | WPMY1-GM130-SQSTM1 0 | WPMY1-TP53BP1-CLTA 0 | WPMY1-TUBA1B-RELA 0

CN1C(=O)CC[C@H]1c1cccnc1 [(-)-Cotinine]
inactive: A549-ACTB-RAB5A 0 | A549-CANX-COX4 0 | A549-GM130-SQSTM1 0 | A549-TP53BP1-CLTA 0 | A549-TUBA1B-RELA 0 | HepG2-ACTB-RAB5A 0 | HepG2-CANX-COX4 0 | HepG2-GM130-SQSTM1 0 | HepG2-TP53BP1-CLTA 0 | HepG2-TUBA1B-RELA 0 | WPMY1-ACTB-RAB5A 0 | WPMY1-CANX-COX4 0 | WPMY1-GM130-SQSTM1 0 | WPMY1-TP53BP1-CLTA 0 | WPMY1-TUBA1B-RELA 0

CCCCOc1cc(C(=O)OCCN(CC)CC)ccc1N [oxybuprocaine]
inactive: A549-ACTB-RAB5A 0 | A549-CANX-COX4 0 | A549-GM130-SQSTM1 0 | A549-TP53BP1-CLTA 0 | A549-TUBA1B-RELA 0 | HepG2-ACTB-RAB5A 0 | HepG2-CANX-COX4 0 | HepG2-GM130-SQSTM1 0 | HepG2-TP53BP1-CLTA 0 | HepG2-TUBA1B-RELA 0 | WPMY1-ACTB-RAB5A 0 | WPMY1-CANX-COX4 0 | WPMY1-GM130-SQSTM1 0 | WPMY1-TP53BP1-CLTA 0 | WPMY1-TUBA1B-RELA 0

COc1cc2ncnc(Oc3cccc(NC(=O)Nc4cc(C(C)(C)C(F)(F)F)on4)c3)c2cc1OC
inactive: A549-ACTB-RAB5A 0 | A549-CANX-COX4 0 | A549-GM130-SQSTM1 0 | A549-TP53BP1-CLTA 0 | A549-TUBA1B-RELA 0 | HepG2-ACTB-RAB5A 0 | HepG2-CANX-COX4 0 | HepG2-GM130-SQSTM1 0 | HepG2-TP53BP1-CLTA 0 | HepG2-TUBA1B-RELA 0 | WPMY1-ACTB-RAB5A 0 | WPMY1-CANX-COX4 0 | WPMY1-GM130-SQSTM1 0 | WPMY1-TP53BP1-CLTA 0 | WPMY1-TUBA1B-RELA 0
